# From the supplement of paper PMC10849652
# Targets with a hit are over-represented here; the source holds about 8,800 in all. About 0.5% of all pairs of compound and target were hits. Unmarked numbers belong to inactive results.
# How the values were obtained:
# Assay in all cases: log2 fold change, soluble protein after heating vs DMSO (PISA); higher = thermal stabilisation; K562 lysate, 10 uM; active = over 0.2 and 3.5 SD of the protein, either way, in both replicates (recomputed)
# alvocidib = compound: CN1CC[C@H](c2c(O)cc(O)c3c(=O)cc(-c4ccccc4Cl)oc23)[C@H](O)C1 [alvocidib]
# In short: (§1)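 A 30 min treatment with 10 μM compound was applied to crude K562 extract at 1 mg/mL protein in PBS pH 7.4 with 1 mM MgCl2. Heating for 3 min spanned 48°C-58°C, after which aliquots were pooled, adjusted to 0.5% NP-40 at 4°C and spun at 21,000xg for 90 min. TMTpro 16plex LC-MS/MS of the supernatant, with channel sums equalised, gave values recorded as log-two fold change in thermal stability against solvent controls, from duplicates.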
# Tubastatin A = compound: CN1CCc2c(c3ccccc3n2Cc2ccc(C(=O)NO)cc2)C1 [Tubastatin A]
# In short: as §1
# [1] = compound: CNC(=O)C1=CC=CC=C1NC2=NC(=NC=C2Cl)NC3=C(C=C(C=C3)N4CCOCC4)OC
# In short: as §1
# defactinib = compound: CNC(=O)c1ccc(Nc2ncc(C(F)(F)F)c(NCc3nccnc3N(C)S(C)(=O)=O)n2)cc1 [defactinib]
# In short: as §1
# [2] = compound: CNc1nc(-c2ccc3c(N)n[nH]c3c2)cc(N2C[C@@H](C(=O)NC3CCCCC3)CC[C@H]2C)n1
# In short: as §1
# encorafenib = compound: COC(=O)N[C@@H](C)CNc1nccc(-c2cn(C(C)C)nc2-c2cc(Cl)cc(NS(C)(=O)=O)c2F)n1 [encorafenib]
# In short: as §1
# [3] = compound: COC(=O)[C@H](CCSC)NC(=O)C1=C(C=C(C=C1)NC[C@H](CS)N)C2=CC=CC=C2
# In short: as §1
# alisertib = compound: COc1cc(Nc2ncc3c(n2)-c2ccc(Cl)cc2C(c2c(F)cccc2OC)=NC3)ccc1C(=O)O [alisertib]
# In short: as §1
# [4] = compound: COc1cc2nc(-c3cc(F)ccc3O)nc(N[C@@H]3CNC[C@H]3C(C)(C)O)c2cc1OC
# In short: as §1
# gefitinib = compound: COc1cc2ncnc(Nc3ccc(F)c(Cl)c3)c2cc1OCCCN1CCOCC1 [gefitinib]
# In short: as §1
# lapatinib = compound: CS(=O)(=O)CCNCc1ccc(-c2ccc3ncnc(Nc4ccc(OCc5cccc(F)c5)c(Cl)c4)c3c2)o1 [lapatinib]
# In short: as §1
# pictilisib = compound: CS(=O)(=O)N1CCN(Cc2cc3nc(-c4cccc5[nH]ncc45)nc(N4CCOCC4)c3s2)CC1 [pictilisib]
# In short: as §1
# crizotinib = compound: C[C@@H](Oc1cc(-c2cnn(C3CCNCC3)c2)cnc1N)c1c(Cl)ccc(F)c1Cl [crizotinib]
# In short: as §1
# [5] = compound: C[C@H](C1=CC=C(C=C1)C(=O)NC2=C3C=CNC3=NC=C2)N
# In short: as §1
# duvelisib = compound: C[C@H](Nc1ncnc2nc[nH]c12)c1cc2cccc(Cl)c2c(=O)n1-c1ccccc1 [duvelisib]
# In short: as §1
# gandotinib = compound: Cc1cc(Nc2cc(CN3CCOCC3)c3nc(C)c(Cc4ccc(Cl)cc4F)n3n2)n[nH]1 [gandotinib]
# In short: as §1
# tozasertib = compound: Cc1cc(Nc2cc(N3CCN(C)CC3)nc(Sc3ccc(NC(=O)C4CC4)cc3)n2)n[nH]1 [tozasertib]
# In short: as §1
# doramapimod = compound: Cc1ccc(-n2nc(C(C)(C)C)cc2NC(=O)Nc2ccc(OCCN3CCOCC3)c3ccccc23)cc1 [doramapimod]
# In short: as §1
# bafetinib = compound: Cc1ccc(NC(=O)c2ccc(CN3CC[C@H](N(C)C)C3)c(C(F)(F)F)c2)cc1Nc1nccc(-c2cncnc2)n1 [bafetinib]
# In short: as §1
# [6] = compound: Cc1cccc(CC(=O)N2CCc3c2ccc(-c2cn(C)c4ncnc(N)c24)c3F)n1
# In short: as §1
# Sequence of UniProt Q9NRW3 (Q9NRW3 whole entry, looked up): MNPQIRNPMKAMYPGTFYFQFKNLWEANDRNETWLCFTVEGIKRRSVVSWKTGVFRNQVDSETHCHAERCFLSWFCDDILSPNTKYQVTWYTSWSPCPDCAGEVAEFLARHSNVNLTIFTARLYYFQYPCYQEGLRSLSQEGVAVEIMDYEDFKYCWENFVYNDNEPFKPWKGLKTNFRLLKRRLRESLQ
# Sequence of UniProt P53396 (P53396 whole entry, looked up): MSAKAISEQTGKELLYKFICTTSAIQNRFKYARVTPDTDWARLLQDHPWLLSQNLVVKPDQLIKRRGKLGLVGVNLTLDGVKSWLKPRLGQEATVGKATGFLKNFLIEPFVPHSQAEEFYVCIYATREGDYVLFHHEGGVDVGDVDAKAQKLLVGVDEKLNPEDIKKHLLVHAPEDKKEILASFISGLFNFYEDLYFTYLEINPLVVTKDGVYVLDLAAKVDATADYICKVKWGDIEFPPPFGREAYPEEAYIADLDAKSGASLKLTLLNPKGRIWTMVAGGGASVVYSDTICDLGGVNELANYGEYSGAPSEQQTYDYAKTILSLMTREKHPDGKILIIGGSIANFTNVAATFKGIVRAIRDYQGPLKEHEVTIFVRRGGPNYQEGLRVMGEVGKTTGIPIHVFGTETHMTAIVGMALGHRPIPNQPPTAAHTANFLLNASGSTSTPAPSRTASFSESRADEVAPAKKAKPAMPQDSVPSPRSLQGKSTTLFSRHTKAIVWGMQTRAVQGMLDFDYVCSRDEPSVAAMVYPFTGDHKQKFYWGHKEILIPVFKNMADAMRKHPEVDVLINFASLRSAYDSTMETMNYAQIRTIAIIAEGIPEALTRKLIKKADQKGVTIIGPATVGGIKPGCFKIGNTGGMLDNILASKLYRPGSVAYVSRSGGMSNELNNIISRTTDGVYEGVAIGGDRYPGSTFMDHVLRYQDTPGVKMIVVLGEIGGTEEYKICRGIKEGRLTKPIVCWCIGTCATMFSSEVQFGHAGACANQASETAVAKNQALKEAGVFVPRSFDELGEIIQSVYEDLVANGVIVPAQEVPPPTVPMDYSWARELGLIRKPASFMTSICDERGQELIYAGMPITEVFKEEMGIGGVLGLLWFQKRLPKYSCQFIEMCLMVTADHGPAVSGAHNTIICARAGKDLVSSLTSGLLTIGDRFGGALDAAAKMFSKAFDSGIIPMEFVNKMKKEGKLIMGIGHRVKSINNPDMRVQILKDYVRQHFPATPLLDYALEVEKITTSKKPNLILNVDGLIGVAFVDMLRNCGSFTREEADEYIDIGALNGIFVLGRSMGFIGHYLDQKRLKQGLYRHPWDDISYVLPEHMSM
# Sequence of UniProt P08243 (P08243 whole entry, looked up): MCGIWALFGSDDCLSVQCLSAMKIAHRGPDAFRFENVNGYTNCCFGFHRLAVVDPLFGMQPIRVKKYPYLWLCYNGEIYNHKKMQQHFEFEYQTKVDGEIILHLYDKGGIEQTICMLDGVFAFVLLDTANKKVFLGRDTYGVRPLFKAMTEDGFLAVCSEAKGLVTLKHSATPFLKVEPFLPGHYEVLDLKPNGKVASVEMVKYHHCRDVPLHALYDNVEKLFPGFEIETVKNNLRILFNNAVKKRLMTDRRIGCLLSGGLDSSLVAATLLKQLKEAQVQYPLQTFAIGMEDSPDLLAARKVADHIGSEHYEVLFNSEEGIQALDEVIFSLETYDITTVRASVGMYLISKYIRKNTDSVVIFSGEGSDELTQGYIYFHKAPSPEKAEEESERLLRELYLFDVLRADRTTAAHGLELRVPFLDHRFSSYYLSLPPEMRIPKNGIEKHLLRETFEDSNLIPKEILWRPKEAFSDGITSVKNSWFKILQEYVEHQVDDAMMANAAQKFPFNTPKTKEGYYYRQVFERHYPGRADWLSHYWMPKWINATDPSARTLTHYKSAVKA
# Sequence of UniProt Q9Y4X0 (Q9Y4X0 whole entry, looked up): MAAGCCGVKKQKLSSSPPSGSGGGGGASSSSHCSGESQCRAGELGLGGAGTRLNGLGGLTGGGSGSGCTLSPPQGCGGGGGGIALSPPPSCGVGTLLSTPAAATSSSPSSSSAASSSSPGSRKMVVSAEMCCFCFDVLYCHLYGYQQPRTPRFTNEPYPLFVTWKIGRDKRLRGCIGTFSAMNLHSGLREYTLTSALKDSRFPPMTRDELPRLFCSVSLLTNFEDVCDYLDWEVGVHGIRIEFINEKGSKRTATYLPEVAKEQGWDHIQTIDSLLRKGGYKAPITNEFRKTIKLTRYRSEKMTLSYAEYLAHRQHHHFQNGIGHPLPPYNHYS
# Sequence of UniProt Q9BVK2 (Q9BVK2 whole entry, looked up): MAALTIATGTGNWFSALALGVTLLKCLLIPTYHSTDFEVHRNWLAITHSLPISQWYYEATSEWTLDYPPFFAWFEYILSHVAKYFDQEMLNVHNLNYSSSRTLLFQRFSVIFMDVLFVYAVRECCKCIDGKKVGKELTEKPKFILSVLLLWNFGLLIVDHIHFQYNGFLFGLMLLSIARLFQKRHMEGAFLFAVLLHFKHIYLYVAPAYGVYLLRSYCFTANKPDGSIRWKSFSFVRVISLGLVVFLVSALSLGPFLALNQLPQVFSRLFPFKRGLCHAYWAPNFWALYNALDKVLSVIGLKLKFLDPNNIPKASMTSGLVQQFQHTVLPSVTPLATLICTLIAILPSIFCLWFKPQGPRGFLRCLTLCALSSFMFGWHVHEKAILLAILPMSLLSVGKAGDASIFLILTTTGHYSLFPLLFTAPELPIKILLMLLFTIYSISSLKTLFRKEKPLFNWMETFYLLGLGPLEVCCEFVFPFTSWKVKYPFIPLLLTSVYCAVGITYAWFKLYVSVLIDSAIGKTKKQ
# Sequence of UniProt P07355 (P07355 whole entry, looked up): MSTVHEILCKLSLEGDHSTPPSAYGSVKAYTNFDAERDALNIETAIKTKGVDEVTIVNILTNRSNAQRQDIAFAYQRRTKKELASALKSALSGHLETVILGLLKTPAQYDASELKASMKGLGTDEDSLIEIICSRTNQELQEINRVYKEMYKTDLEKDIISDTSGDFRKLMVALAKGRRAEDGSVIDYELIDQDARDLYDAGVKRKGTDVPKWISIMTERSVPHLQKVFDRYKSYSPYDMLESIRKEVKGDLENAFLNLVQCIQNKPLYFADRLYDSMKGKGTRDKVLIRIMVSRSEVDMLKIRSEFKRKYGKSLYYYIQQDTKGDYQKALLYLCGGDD
# Sequence of UniProt Q9UPW5 (Q9UPW5 whole entry, looked up): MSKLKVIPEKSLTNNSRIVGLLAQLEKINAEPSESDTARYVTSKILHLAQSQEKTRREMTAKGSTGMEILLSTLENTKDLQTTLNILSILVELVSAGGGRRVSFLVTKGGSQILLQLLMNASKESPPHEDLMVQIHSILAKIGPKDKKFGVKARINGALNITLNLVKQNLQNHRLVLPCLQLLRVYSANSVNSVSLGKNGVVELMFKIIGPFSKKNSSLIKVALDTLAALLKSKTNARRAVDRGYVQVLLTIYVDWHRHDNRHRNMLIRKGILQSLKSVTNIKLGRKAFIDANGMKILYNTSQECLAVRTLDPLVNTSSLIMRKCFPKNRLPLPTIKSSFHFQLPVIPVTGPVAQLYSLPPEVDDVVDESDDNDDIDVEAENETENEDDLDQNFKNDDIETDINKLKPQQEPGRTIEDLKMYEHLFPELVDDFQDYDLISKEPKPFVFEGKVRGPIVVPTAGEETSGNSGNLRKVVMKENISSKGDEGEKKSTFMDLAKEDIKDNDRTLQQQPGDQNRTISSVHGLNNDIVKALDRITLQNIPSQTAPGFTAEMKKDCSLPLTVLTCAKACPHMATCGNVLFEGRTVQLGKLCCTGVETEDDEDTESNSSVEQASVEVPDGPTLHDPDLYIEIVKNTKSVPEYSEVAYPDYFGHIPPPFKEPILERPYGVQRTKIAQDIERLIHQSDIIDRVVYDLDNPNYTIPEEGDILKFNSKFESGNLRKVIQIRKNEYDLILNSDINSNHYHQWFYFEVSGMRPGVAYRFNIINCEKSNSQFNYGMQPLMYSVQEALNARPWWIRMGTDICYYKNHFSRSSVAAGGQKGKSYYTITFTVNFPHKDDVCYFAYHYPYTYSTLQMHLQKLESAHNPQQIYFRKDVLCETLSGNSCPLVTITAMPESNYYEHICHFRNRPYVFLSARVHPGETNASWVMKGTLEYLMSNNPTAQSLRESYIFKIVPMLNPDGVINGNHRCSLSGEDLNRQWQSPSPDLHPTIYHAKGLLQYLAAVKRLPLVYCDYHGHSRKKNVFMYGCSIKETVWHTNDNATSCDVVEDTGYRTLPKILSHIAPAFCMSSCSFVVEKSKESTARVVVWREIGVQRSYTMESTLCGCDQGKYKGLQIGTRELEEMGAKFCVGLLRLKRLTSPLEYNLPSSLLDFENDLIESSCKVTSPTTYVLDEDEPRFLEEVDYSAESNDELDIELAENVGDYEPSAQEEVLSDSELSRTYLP
# Sequence of UniProt Q9UJX3 (Q9UJX3 whole entry, looked up): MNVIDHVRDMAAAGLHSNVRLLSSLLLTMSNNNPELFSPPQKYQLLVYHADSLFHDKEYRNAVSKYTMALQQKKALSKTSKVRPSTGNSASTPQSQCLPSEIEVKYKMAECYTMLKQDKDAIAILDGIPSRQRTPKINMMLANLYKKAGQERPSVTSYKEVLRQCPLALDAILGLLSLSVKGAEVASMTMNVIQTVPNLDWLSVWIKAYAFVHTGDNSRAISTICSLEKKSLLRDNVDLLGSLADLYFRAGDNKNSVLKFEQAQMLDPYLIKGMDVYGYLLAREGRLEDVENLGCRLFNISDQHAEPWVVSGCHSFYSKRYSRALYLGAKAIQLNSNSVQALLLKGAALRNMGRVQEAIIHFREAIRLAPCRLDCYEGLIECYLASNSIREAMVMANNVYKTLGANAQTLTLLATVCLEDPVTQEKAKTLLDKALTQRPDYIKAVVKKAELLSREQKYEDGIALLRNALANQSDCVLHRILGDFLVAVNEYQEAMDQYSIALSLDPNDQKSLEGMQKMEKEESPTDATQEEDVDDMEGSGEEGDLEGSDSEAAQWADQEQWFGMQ
Target,log2 fold change (alvocidib),log2 fold change (Tubastatin A),log2 fold change [1],log2 fold change (defactinib),log2 fold change [2],log2 fold change (encorafenib),log2 fold change [3],log2 fold change (alisertib),log2 fold change [4],log2 fold change (gefitinib),log2 fold change (lapatinib),log2 fold change (pictilisib),log2 fold change (crizotinib),log2 fold change [5],log2 fold change (duvelisib),log2 fold change (gandotinib),log2 fold change (tozasertib),log2 fold change (doramapimod),log2 fold change (bafetinib),log2 fold change [6]
ACLY (UniProt P53396),0.022,0.078,-0.006,-0.036,0.01,-0.043,0.133,0.016,0.003,0.004,-0.011,-0.009,-0.005,-0.025,0.012,0.01,0.003,0.015,0.008,0.013
ANAPC7 (UniProt Q9UJX3),0.011,-0.1,0.036,0.014,-0.03,0.026,0.002,-0.001,0.005,0.017,-0.017,0.002,-0.029,-0.009,-0.018,-0.042,-0.019,0.023,-0.036,0.002
AK2 (UniProt P54819),-0.003,0.05,-0.019,0.016,0.033,-0.025,-0.018,0.008,-0.025,0.019,0.058,-0.005,-0.007,0.076,-0.031,0,0,0.061,0.005,-0.046
AKAP11 (UniProt Q9UKA4),0.032,0.026,0.001,0.093,-0.01,-0.03,0.144,-0.022,-0.119,-0.114,0.021,-0.08,0.025,-0.02,0.015,-0.176,0.061,-0.036,-0.084,-0.005
AMMECR1 (UniProt Q9Y4X0),-0.014,0.022,0.02,0.02,0.003,0.02,-0.01,-0.031,0.011,-0.019,0.005,-0.013,-0.011,-0.027,0.022,-0.019,0.039,-0.009,-0.04,0.037
ANXA2 isoform 2 (UniProt P07355),0.012,0.013,-0.012,-0.011,-0.026,-0.03,-0.007,0.002,0.003,-0.009,0.009,-0.005,0.029,0.017,-0.028,0.008,-0.001,-0.024,0.065,-0.041
ALG8 (UniProt Q9BVK2),0.004,-0.118,-0.007,0.001,-0.012,0.04,-0.09,0.076,-0.019,0.103,-0.043,-0.043,0.017,-0.211,-0.013,0,0.116,-0.06,-0.08,0.087
ALDH1B1 (UniProt P30837),0.168,0.01,0.233 (active),-0.029,0.007,-0.008,0.127,-0.002,0.006,-0.026,-0.012,0.008,-0.007,-0.024,0.058,0.052,0.021,-0.017,-0.049,-0.041
ARAP1 (UniProt Q96P48),-0.027,-0.135,0.033,0.075,0.017,0.06,0.078,0.015,0.003,0.041,-0.022,-0.046,-0.065,-0.03,-0.002,0.014,-0.005,0.063,-0.016,0.034
AGTPBP1 (UniProt Q9UPW5),0.034,0.046,0.024,-0.058,-0.001,-0.014,-0.031,0.097,-0.039,-0.004,0.008,-0.103,-0.121,0.018,0.009,-0.271,0.028,0.007,0.001,0.113
AGO4 (UniProt Q9HCK5),-0.013,-0.003,0.003,-0.027,-0.214 (active),0.025,-0.092,-0.008,0.037,-0.015,0.013,-0.076,-0.01,-0.113,0.014,0.048,-0.001,-0.014,-0.004,0.002
ASNS (UniProt P08243),0.019,-0.025,-0.036,0.006,0.027,-0.009,-0.12,0.019,0.009,0.004,-0.019,-0.012,-0.042,0.013,-0.001,-0.051,0.011,-0.01,-0.033,0.002
ANXA11 (UniProt P50995),-0.025,0.017,0.009,-0.012,-0.019,-0.004,0.027,0.015,-0.015,-0.014,-0.005,-0.008,0.001,-0.044,-0.022,0.008,0.026,0.012,-0.03,0.039
AKAP8 (UniProt O43823),-0.031,-0.038,-0.059,-0.001,-0.073,0.072,-0.098,0.02,0.058,-0.042,0.008,-0.126,0.023,0.035,0.022,0.003,0.017,-0.071,-0.119,0.039
AK4 (UniProt P27144),0.025,0.036,-0.008,0.003,0.009,0.006,-0.07,0.026,-0.034,-0.043,-0.003,-0.033,0.028,-0.027,0.014,-0.019,0.052,0.03,-0.024,0.012
APOBEC3C (UniProt Q9NRW3),-0.019,-0.121,0.018,0.013,-0.007,0.047,-0.067,0.009,0.003,-0.005,0.011,0.033,-0.09,-0.058,0.021,0.066,-0.055,0.1,-0.023,0.153
